# From PubChem BioAssay (EPA / NIEHS)
# Activity calls are given as the source filed them. How the source made its calls: active means hit-call score of the fitted dose curve at least 0.9, where 1 is the maximum; inactive means score below 0.9.
# Assay: ATG_GRE_CIS: Attagene CIS-FACTORIAL HepG2 Assay for human Glucocorticoid Response Elements (GRE) (AID 2282947)
# Conditions: HepG2 GRE cis-reporter, Attagene multiplex mRNA; actives raise or lower the signal
# Protocol: ATG_CIS is a cell-based, multiplexed-readout assay that uses HepG2, a human liver cell line, with measurements taken at 24 hours after chemical dosing in a 24-well plate.ATG_GRE_CIS is one of 52 assay component(s) measured or calculated from the ATG_CIS assay. It is designed to make measurements of mRNA induction, a form of inducible reporter, as detected with fluorescence intensity signals by Reverse transcription polymerase chain reaction (RT-PCR) and Capillary electrophoresis technology.Data from the assay component ATG_GRE_CIS was analyzed into 1 assay endpoint. This assay endpoint, ATG_GRE_CIS, was analyzed with bidirectional fitting relative to DMSO as the negative control and baseline of activity. Using a type of inducible reporter, measures of mRNA for gain or loss-of-signal activity can be used to understand the reporter gene at the transcription factor-level as they relate to the gene NR3C1. Furthermore, this assay endpoint can be referred to as a primary readout, because this assay has produced multiple assay endpoints where this one serves a reporter gene function. To generalize the intended target to other relatable targets, this assay endpoint is annotated to the nuclear receptor intended target family, where the subfamily is steroidal.
# Human liver HepG2 cells are transiently transfected with multiple reporter transcription units (MRTUs) in 6-well plates using FuGene 6 reagent (Roche; 3 ml FuGene/1 mg DNA). The MRTU constructs are regulated by a cis-regulating element (promoter). […] A major difference between the CIS and TRANS system is that in CIS activities of endogenous TFs are measured, whereas the TRANS assay evaluates changes in activities of exogenous, chimeric NR-Gal4 proteins. […] At the end of 24 hour incubation, total RNA was isolated using TriZol reagent (Invitrogen). The isolated RNA is then reverse-transcribed using oligo(dT) primer and Mo-MLV reverse transcriptase (Invitrogen) with DNAse I (Ambion) treatment for 30 min. The one-tenth of the produced cDNA was amplified by PCR using Taq DNA polymerase (Invitrogen) and two reporter sequence-specific primers. The PCR products were fluorescently labeled by primer extension with 6-arboxyfluorescein (6-FAM) 5'-labeled reporter sequence-specific primer (2 min at 95 C, 20 s at 68 C and 10 min at 72 C) and these products were digested with 5U of HpaI (New England Biolabs) for 2h at 37 C. The fragments were purified using Qiaquick PCR columns (Qiagen), analyzed on an ABI 3130xL genetic analyzer (Applied Biosystems) with peak positions identified by using a set of X-rhodamine (ROX)-labeled MapMarker1000 molecular weight standards (BioVentures). The raw capillary electrophoresis data was processed using Attagraph software (Attagene).
Structure (SMILES),outcome,AC50
Cc1cc(O)c(C)c(C)c1O,inactive,–
CCCCC/C=C\C=C\C(=O)OCC,inactive,–
CC(C)(O)C(=O)c1ccc(OCCO)cc1,inactive,–
CC(C)N(c1ccccc1)C(C)C,inactive,–
c1ccc2scnc2c1,inactive,–
CC(C)Cc1ccccc1,inactive,–
CC1=CC(O)CC(C)(C)C1 (stereo not given),inactive,–
CC(C)COC(=O)c1ccccc1O,inactive,–
O=C(O)c1ccc(C(=O)O)c(C(=O)O)c1,inactive,–
C=CC(=O)OCC(CO)(COC(=O)C=C)COC(=O)C=C,inactive,–
CCCCCCC(C)O (stereo not given),inactive,–
C=C(C)C(=O)OCCC[Si](OC)(OC)OC,inactive,–
Cc1cccc(C)c1,inactive,–
CC(=N[Si](C)(C)C)O[Si](C)(C)C,inactive,–
Nc1ccc(N)c([N+](=O)[O-])c1,inactive,–
[Cu+],inactive,–
CCCCCC(=O)O[C@]1(C(C)=O)CC[C@H]2[C@@H]3CCC4=CC(=O)CC[C@]4(C)[C@H]3CC[C@@]21C,–,55.1 µM (active)
CC(=O)CC(=O)N(C)C,inactive,–
C=C1CC[C@H]2O[C@]2(C)CC[C@@H]2[C@@H]1CC2(C)C,inactive,–
CCCCCCCCOC(=O)c1ccc(O)cc1,inactive,–

Structure (SMILES),outcome,AC50
CCCCCCCCCO,inactive,–
CCOc1ccc(NC(C)=O)cc1,inactive,–
O=C1CCC(=O)N1,inactive,–
COc1ccccc1O,inactive,–
N=C1N=C(N)c2ccccc21,inactive,–
CN1CCc2cccc3c2[C@H]1Cc1ccc(O)c(O)c1-3,inactive,–
CCCCCCOC(C)=O,inactive,–
CC/C(=C(\c1ccccc1)c1ccc(OCCN(C)C)cc1)c1ccccc1,inactive,–
CN(C)c1ccc(C=O)cc1,inactive,–
CNC(=C[N+](=O)[O-])NCCSCc1ccc(CN(C)C)o1,inactive,–
C=C(C)C(=O)OCCC(C)OC(=O)C(=C)C (stereo not given),inactive,–
CCOC(=O)CC(C)C,inactive,–
CCCCCCCCCCCCN1CCOCC1,inactive,–
C[C@H](CCC(=O)O)[C@H]1CC[C@H]2[C@@H]3CC[C@@H]4C[C@H](O)CC[C@]4(C)[C@H]3CC[C@]12C,inactive,–
O=C1OC2(c3ccc(O)cc3Oc3cc(O)ccc32)c2ccccc21,inactive,–
O=c1cc[nH]cc1,inactive,–
C=C/C(C)=C/C/C=C(\C)CCC=C(C)C,inactive,–
CCCCOC(=O)C(C)OC(=O)CCC (stereo not given),inactive,–
O=c1cc(-c2ccc(O)cc2)oc2cc(O)cc(O)c12,inactive,–
c1ccc(Cc2ccccc2)cc1,inactive,–
